# Legend:
# Experiment in all cases: SPOT peptide array binding signal intensity (averaged, normalized) (arbitrary units (background-subtracted, floor 0; scale differs between SH3 domains)); higher = stronger binding of the SH3 domain to the peptide
# SpBzz1-D2 = target: SpBzz1-D2
# Experimental: (§1)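 GST-tagged SH3 domains from S. cerevisiae (Sc), A. gossypii (Ag), C. albicans (Ca) and S. pombe (Sp) were incubated at 10 ug/ml overnight at 4 C on cellulose SPOT membranes carrying 292 synthetic 15-mer peptides mined from the S. cerevisiae proteome (cysteines replaced by serines). Binding was detected with anti-GST antibody, HRP secondary and chemiluminescence, quantified with Genespotter, and reported as normalized spot intensities averaged over biological replicates.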
# SpCyk3 = target: SpCyk3
# Experimental: as §1
# SpHof1 = target: SpHof1
# Experimental: as §1
# SpHof1-2 = target: SpHof1-2
# Experimental: as §1
# SpHof1-3 = target: SpHof1-3
# Experimental: as §1
# SpHse1 = target: SpHse1
# Experimental: as §1
# SpLsb1 = target: SpLsb1
# Experimental: as §1
# SpLsb4 = target: SpLsb4
# Experimental: as §1
# SpMyo1 = target: SpMyo1
# Experimental: as §1
# SpNbp2 = target: SpNbp2
# Experimental: as §1
# SpPex13 = target: SpPex13
# Experimental: as §1
# SpRvs167 = target: SpRvs167
# Experimental: as §1
# SpSla1-D1-D2 = target: SpSla1-D1-D2
# Experimental: as §1
# SpSla1-D3 = target: SpSla1-D3
# Experimental: as §1
# AgAbp1 = target: AgAbp1
# Experimental: as §1
# AgBbc1 = target: AgBbc1
# Experimental: as §1
# AgBem1-D1 = target: AgBem1-D1
# Experimental: as §1
# AgBzz1-D1 = target: AgBzz1-D1
# Experimental: as §1
# AgBzz1-D2 = target: AgBzz1-D2
# Experimental: as §1
# AgCyk3 = target: AgCyk3
# Experimental: as §1
# AgFus1 = target: AgFus1
# Experimental: as §1
# AgHof1 = target: AgHof1
# Experimental: as §1
# AgHse1 = target: AgHse1
# Experimental: as §1
# AgLsb1 = target: AgLsb1
# Experimental: as §1
# AgLsb4 = target: AgLsb4
# Experimental: as §1
# AgMyo5 = target: AgMyo5
# Experimental: as §1
# AgNbp2 = target: AgNbp2
# Experimental: as §1
# AgRvs167 = target: AgRvs167
# Experimental: as §1
# AgSho1 = target: AgSho1
# Experimental: as §1
# AgSla1-D1-D2 = target: AgSla1-D1-D2
# Experimental: as §1
# AgSla1-D3 = target: AgSla1-D3
# Experimental: as §1
# CaAbp1-D1 = target: CaAbp1-D1
# Experimental: as §1
# CaAbp1-D2 = target: CaAbp1-D2
# Experimental: as §1
# CaBbc1 = target: CaBbc1
# Experimental: as §1
# CaBem1-D1 = target: CaBem1-D1
# Experimental: as §1
# CaBzz1-D1 = target: CaBzz1-D1
# Experimental: as §1
# CaBzz1-D2 = target: CaBzz1-D2
# Experimental: as §1
# CaCyk3 = target: CaCyk3
# Experimental: as §1
# CaFus1 = target: CaFus1
# Experimental: as §1
# CaHof1 = target: CaHof1
# Experimental: as §1
# CaHse1 = target: CaHse1
# Experimental: as §1
# CaLsb1 = target: CaLsb1
# Experimental: as §1
# CaLsb4 = target: CaLsb4
# Experimental: as §1
# CaMyo5 = target: CaMyo5
# Experimental: as §1
# CaNbp2 = target: CaNbp2
# Experimental: as §1
# CaRvs167 = target: CaRvs167
# Experimental: as §1
# CaRvs167-3 = target: CaRvs167-3
# Experimental: as §1
# CaSho1 = target: CaSho1
# Experimental: as §1
# CaSla1-D1-D2 = target: CaSla1-D1-D2
# Experimental: as §1
# CaSla1-D3 = target: CaSla1-D3
# Experimental: as §1
# ScAbp1 = target: ScAbp1
# Experimental: as §1
# ScBbc1 = target: ScBbc1
# Experimental: as §1
# ScBem1-D1 = target: ScBem1-D1
# Experimental: as §1
# ScBzz1-D1 = target: ScBzz1-D1
# Experimental: as §1
# ScBzz1-D2 = target: ScBzz1-D2
# Experimental: as §1
# ScCyk3 = target: ScCyk3
# Experimental: as §1
# ScFus1 = target: ScFus1
# Experimental: as §1
# ScHof1 = target: ScHof1
# Experimental: as §1
# ScHse1 = target: ScHse1
# Experimental: as §1
# ScLsb1 = target: ScLsb1
# Experimental: as §1
# ScLsb2 = target: ScLsb2
# Experimental: as §1
# ScLsb3 = target: ScLsb3
# Experimental: as §1
# ScLsb4 = target: ScLsb4
# Experimental: as §1
# ScMyo3 = target: ScMyo3
# Experimental: as §1
# ScMyo5 = target: ScMyo5
# Experimental: as §1
# ScNbp2 = target: ScNbp2
# Experimental: as §1
# ScPex13 = target: ScPex13
# Experimental: as §1
# ScRvs167 = target: ScRvs167
# Experimental: as §1
# ScSho1 = target: ScSho1
# Experimental: as §1
# ScSla1-D1-D2 = target: ScSla1-D1-D2
# Experimental: as §1
# ScSla1-D3 = target: ScSla1-D3
# Experimental: as §1
# SpAbp1-D1 = target: SpAbp1-D1
# Experimental: as §1
# SpBbc1 = target: SpBbc1
# Experimental: as §1
# SpBzz1-D1 = target: SpBzz1-D1
# Experimental: as §1
binder,measurement,setting,value
KLSRGRYGLPLSSRP,SPOT peptide array binding signal intensity,SpBzz1-D2,≤ 0
same,SPOT peptide array binding signal intensity,SpCyk3,6.5
same,SPOT peptide array binding signal intensity,SpHof1,88.8
same,SPOT peptide array binding signal intensity,SpHof1-2,10.5
same,SPOT peptide array binding signal intensity,SpHof1-3,326
same,SPOT peptide array binding signal intensity,SpHse1,150
same,SPOT peptide array binding signal intensity,SpLsb1,110
same,SPOT peptide array binding signal intensity,SpLsb4,48.5
same,SPOT peptide array binding signal intensity,SpMyo1,2
same,SPOT peptide array binding signal intensity,SpNbp2,38
same,SPOT peptide array binding signal intensity,SpPex13,1
same,SPOT peptide array binding signal intensity,SpRvs167,4.33
same,SPOT peptide array binding signal intensity,SpSla1-D1-D2,≤ 0
same,SPOT peptide array binding signal intensity,SpSla1-D3,≤ 0
SKAKRPKFLLDLQIK,SPOT peptide array binding signal intensity,AgAbp1,32.5
same,SPOT peptide array binding signal intensity,AgBbc1,2
same,SPOT peptide array binding signal intensity,AgBem1-D1,60
same,SPOT peptide array binding signal intensity,AgBzz1-D1,38
same,SPOT peptide array binding signal intensity,AgBzz1-D2,29.5
same,SPOT peptide array binding signal intensity,AgCyk3,10
same,SPOT peptide array binding signal intensity,AgFus1,152
same,SPOT peptide array binding signal intensity,AgHof1,16.5
same,SPOT peptide array binding signal intensity,AgHse1,154
same,SPOT peptide array binding signal intensity,AgLsb1,2.75
same,SPOT peptide array binding signal intensity,AgLsb4,16
same,SPOT peptide array binding signal intensity,AgMyo5,0.25
same,SPOT peptide array binding signal intensity,AgNbp2,11
same,SPOT peptide array binding signal intensity,AgRvs167,3.33
same,SPOT peptide array binding signal intensity,AgSho1,15
same,SPOT peptide array binding signal intensity,AgSla1-D1-D2,214
same,SPOT peptide array binding signal intensity,AgSla1-D3,5.5
same,SPOT peptide array binding signal intensity,CaAbp1-D1,502
same,SPOT peptide array binding signal intensity,CaAbp1-D2,337
same,SPOT peptide array binding signal intensity,CaBbc1,80.8
same,SPOT peptide array binding signal intensity,CaBem1-D1,13.5
same,SPOT peptide array binding signal intensity,CaBzz1-D1,110
same,SPOT peptide array binding signal intensity,CaBzz1-D2,127
same,SPOT peptide array binding signal intensity,CaCyk3,19
same,SPOT peptide array binding signal intensity,CaFus1,510
same,SPOT peptide array binding signal intensity,CaHof1,0.5
same,SPOT peptide array binding signal intensity,CaHse1,≤ 0
same,SPOT peptide array binding signal intensity,CaLsb1,≤ 0
same,SPOT peptide array binding signal intensity,CaLsb4,3.5
same,SPOT peptide array binding signal intensity,CaMyo5,2
same,SPOT peptide array binding signal intensity,CaNbp2,72
same,SPOT peptide array binding signal intensity,CaRvs167,1.67
same,SPOT peptide array binding signal intensity,CaRvs167-3,40.8
same,SPOT peptide array binding signal intensity,CaSho1,148
same,SPOT peptide array binding signal intensity,CaSla1-D1-D2,11
same,SPOT peptide array binding signal intensity,CaSla1-D3,≤ 0
same,SPOT peptide array binding signal intensity,ScAbp1,19
same,SPOT peptide array binding signal intensity,ScBbc1,3.5
same,SPOT peptide array binding signal intensity,ScBem1-D1,9
same,SPOT peptide array binding signal intensity,ScBzz1-D1,33
same,SPOT peptide array binding signal intensity,ScBzz1-D2,24
same,SPOT peptide array binding signal intensity,ScCyk3,51
same,SPOT peptide array binding signal intensity,ScFus1,268
same,SPOT peptide array binding signal intensity,ScHof1,≤ 0
same,SPOT peptide array binding signal intensity,ScHse1,486
same,SPOT peptide array binding signal intensity,ScLsb1,≤ 0
same,SPOT peptide array binding signal intensity,ScLsb2,≤ 0
same,SPOT peptide array binding signal intensity,ScLsb3,6
same,SPOT peptide array binding signal intensity,ScLsb4,2
same,SPOT peptide array binding signal intensity,ScMyo3,1.5
same,SPOT peptide array binding signal intensity,ScMyo5,1
same,SPOT peptide array binding signal intensity,ScNbp2,62
same,SPOT peptide array binding signal intensity,ScPex13,4.25
same,SPOT peptide array binding signal intensity,ScRvs167,1.67
same,SPOT peptide array binding signal intensity,ScSho1,398
same,SPOT peptide array binding signal intensity,ScSla1-D1-D2,27
same,SPOT peptide array binding signal intensity,ScSla1-D3,5
same,SPOT peptide array binding signal intensity,SpAbp1-D1,171
same,SPOT peptide array binding signal intensity,SpBbc1,1.75
same,SPOT peptide array binding signal intensity,SpBzz1-D1,346
same,SPOT peptide array binding signal intensity,SpBzz1-D2,0.5
same,SPOT peptide array binding signal intensity,SpCyk3,14.5
same,SPOT peptide array binding signal intensity,SpHof1,25.2
same,SPOT peptide array binding signal intensity,SpHof1-2,5
same,SPOT peptide array binding signal intensity,SpHof1-3,386
same,SPOT peptide array binding signal intensity,SpHse1,119
same,SPOT peptide array binding signal intensity,SpLsb1,1
same,SPOT peptide array binding signal intensity,SpLsb4,≤ 0
same,SPOT peptide array binding signal intensity,SpMyo1,≤ 0
same,SPOT peptide array binding signal intensity,SpNbp2,33.5
same,SPOT peptide array binding signal intensity,SpPex13,2.5
same,SPOT peptide array binding signal intensity,SpRvs167,≤ 0
same,SPOT peptide array binding signal intensity,SpSla1-D1-D2,3
same,SPOT peptide array binding signal intensity,SpSla1-D3,3
